DAT uptake mod = modulates human dopamine transporter uptake under cocaine; LLC-PK1 hDAT cells, [14C]-dopamine uptake with cocaine IC80; actives deviate in either direction; B-score at 10 µM; AID 449768; Q01959; 1.3% of 110,000 active;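 active = Z score or B-score, a plate-position-corrected score, falls beyond the plate's 99.7% confidence bounds, in either direction; inactive = both scores lie inside the 99.7% bounds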;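 note: scored against the spread of the other compound wells on the same plate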
ERb SRC1 inh = blocks coactivator binding to human estrogen receptor beta; TR-FRET ER-beta LBD / SRC1-Cy5 peptide binding; receptor agonist-loaded with 1 µM estradiol; inhibition, % at 25.6 µM; 1.3% of 86,000 active; AID 633;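 active = compounds whose percent inhibition of the receptor-coactivator binding signal exceeds about 50% in the single-dose screen, limit read from the data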;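 note: 0% = receptor plus peptide wells without compound and 100% = peptide-only wells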
Target sequence (Q92731 whole entry, looked up, the tested form may be a part): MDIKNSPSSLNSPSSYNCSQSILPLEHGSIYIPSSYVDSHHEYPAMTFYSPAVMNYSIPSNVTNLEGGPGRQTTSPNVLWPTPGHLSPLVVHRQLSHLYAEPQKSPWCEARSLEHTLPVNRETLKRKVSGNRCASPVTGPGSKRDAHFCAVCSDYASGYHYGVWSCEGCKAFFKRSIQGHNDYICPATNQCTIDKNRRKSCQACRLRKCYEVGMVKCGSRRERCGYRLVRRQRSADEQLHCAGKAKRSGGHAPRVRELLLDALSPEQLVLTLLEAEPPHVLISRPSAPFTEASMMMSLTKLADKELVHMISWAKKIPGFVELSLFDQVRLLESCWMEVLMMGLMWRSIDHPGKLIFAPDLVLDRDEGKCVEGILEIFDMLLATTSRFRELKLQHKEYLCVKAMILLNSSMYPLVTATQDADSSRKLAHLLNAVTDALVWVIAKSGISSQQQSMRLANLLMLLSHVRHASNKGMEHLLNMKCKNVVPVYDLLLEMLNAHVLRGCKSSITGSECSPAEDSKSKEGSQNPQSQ
ERa SRC1 inh = ER-alpha (human) coactivator binding inhibition; inhibition, % at 25.6 µM; 1.7% of 86,000 active; P03372; TR-FRET ER-alpha LBD / SRC-1 peptide, estradiol-bound; in the data active = inhibition above about 50%;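 note: 0% = receptor plus peptide control and 100% = peptide only without receptor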
MT1-MMP txn act = activates MT1-MMP transcription | AID 750 | 0.16% of 86,000 active | HT1080 MT1-MMP promoter luciferase reporter, luminescence, overnight; active compounds read high | activation factor at 10 µM;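 active = activation factor of at least 2 for MT1-MMP transcription at 10 µM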
ERa SRC1 pot = ER-alpha (human) coactivator binding potentiation; coactivator binding (% of control), % at 25.6 µM; P03372; TR-FRET ERalpha-LBD/SRC-Cy5 coactivator binding, 2 h; 100 = basal binding, no effect; 1.3% of 86,000 active; AID 639; in the data active = activity above about 200%;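 note: binding measured in presence of low estradiol as agonist stimulus; 0% = peptide alone without receptor and 100% = receptor with peptide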
An asterisk follows results filed as active; · = no result given; + = active, no number; ! = a repeat was not active; [ ] = remark or other dose. Sampled rows, rich in hits. Any-hit rate of the full collection: about 3.8%.

SMILES	DAT uptake mod	ERb SRC1 inh	ERa SRC1 inh	MT1-MMP txn act	ERa SRC1 pot
O=C(NCCCn1ccnc1)Nc1cccc2ccccc12	0.229	-17.4	-24.1	2.1*	114.9
CCOC(=O)c1c(Nc2nc(C)c(C(=O)NC)s2)sc(C)c1C	0.661	19.3	68.9*	1	96.7
O=C(CN1C(=O)C2CC=CCC2C1=O)Nc1ccc(S(=O)(=O)NC2=NCCCCC2)cc1 (stereo not drawn)	-8.14*	4.1	-1.0	0.9	95.7
Cn1c(=O)c2c(nc(SCC(=O)c3cccs3)n2Cc2ccc(F)cc2)n(C)c1=O	-0.67	34.5	9.2	1.2	+[fluorescence artefact?]
O=C(NCc1cccc(C(F)(F)F)c1)C1CC2Cn3c(nc4ccccc43)C2N1Cc1ccccc1 (stereo not drawn)	0.0168	·	·	·	·
C=C(C)CSc1nc(N)c(C#N)c(-c2ccc(C)cc2)c1C#N	1.51	-0.6	-2.8	1.2	108.2
Cc1ccc(C(=O)Nc2nc(-c3cccnc3)cs2)o1	0.797	50.6*	47.5	1.5	58.6
COc1ccc(-c2nc(-c3ccc(Br)cc3)no2)c(OC)c1	-0.878	8.9	13.1	1	205.7*[fluorescence artefact?]
Cc1ccccc1-c1noc(-c2ccc(Cl)cc2)n1	-1.18	-7.1	-10.9	2.1*	112.5
Cc1c(Br)cc(C(=O)NCc2ccco2)c(C)c1C	-0.0528	23.5	50.6*	1.2	98.9
COc1ccc(OC)c(N2C(=O)[C@@H]3C(c4ccccc4Cl)=NO[C@@H]3C2=O)c1	0.889	79.0*	78.6*	1	22.8
CCc1ccc(Cn2nnc(C(=O)Nc3ccc(OC)cc3OC)c2N)cc1	0.0516	-3.4	10.3	1.1	122.6
COc1cccc(-c2nc(-c3ccc(NC(=O)Cc4ccccc4OC)cc3)no2)c1	-0.733	13.2	26.2	1.1	197.4
COc1ccc(N2CCN(C(c3cc(OC)ccc3OC)c3nnnn3CC3CCCO3)CC2)cc1 (stereo not drawn)	0.181	-4.0	-5.8	1.1	115.5
CCC(=O)Nc1c(C#N)c2nc3ccccc3nc2n1C1CCCCC1	1.16	34.2	65.4*[fluorescence artefact?]	1.1	100.5
COC(=O)c1cccc(NC(=O)CN2CCN(c3ccc(OC)cc3)CC2)c1	-0.271	3.6	-5.7	1.1	108.0
Cn1c(C(=O)OC(C(=O)NC2CCCCC2)c2ccncc2)cc2sccc21 (stereo not drawn)	0.0118	27.1	42.2	1.2	262.7*[fluorescence artefact?]
CC1=NC(=O)C(N=Nc2cccc(O)c2)N1c1ccccc1 (stereo not drawn)	-0.156	16.6	3.7	2*	78.4
COC(=O)N1[C@H](C)C=C[C@]1(Cc1ccccc1)C(=O)NCc1ccc(C)o1	·	·	·	1.1	·
Cc1nn(CC(=O)Nc2ccccc2)c(=O)c2ccccc12	0.456	-21.8	-13.2	1.1	99.3
Cc1c(NC(=O)/C(=C\c2ccccc2)NC(=O)c2ccccc2)c(=O)n(-c2ccccc2)n1C	-8.77*	·	·	·	·
CCCCN1CCc2c([nH]c3c(C)cccc23)C1=O	2.13	-9.8	-8.8	1.5	587.2*[fluorescence artefact?]
O=C(Nc1cccc(-c2nc3cccnc3s2)c1)c1ccco1	1.85	-21.5	-18.2	1.2	104.2
COc1ccc(-c2nnc(SCC(=O)c3cc(C)n(Cc4cccs4)c3C)o2)cc1	-0.866	37.6	52.4*[fluorescence artefact?]	1.1	302.8*
C=CCO/N=C(/C)c1c(O)c(CC)c(-c2ccccc2)n(-c2ccccc2)c1=O	2.9*	-8.8	0.1	1.3	114.9
SMILES	DAT uptake mod	ERb SRC1 inh	ERa SRC1 inh	MT1-MMP txn act	ERa SRC1 pot
COc1ccc(-c2ccc(-c3noc(-c4ccccc4OC)n3)c(OC)n2)cc1	0.324	4.2	33.1	1	231.1*
COc1ccc(CC(=O)OCC(=O)Nc2ncc(Cl)cc2Cl)cc1	0.00554	42.9	51.7*[fluorescence artefact?]	1	53.1
O=C(COC(=O)c1cccs1)NCc1ccccc1	-0.247	-10.1	-2.2	1.1	136.3
Cn1c(C(=O)N2CCN(c3ccccc3F)CC2)cc2c(=O)n(C)c3ccccc3c21	·	-4.2	-5.9	1	96.7
CCc1ccc2[nH]c(=O)c(C3C(C#N)=C(N)Oc4c3ccc3cccnc43)cc2c1 (stereo not drawn)	2.4	50.5*	79.6*	1.1	76.1
O=C(CN1C(=O)c2ccccc2S1(=O)=O)N1CCOCC1	0.00891	-3.2	-10.6	2.1*	101.9
O=C1COc2ccc3ccccc3c2CN1	-0.258	-3.8	-3.2	1.1	95.1
Fc1ccc([C@@H]2CCNC[C@H]2COc2ccc3c(c2)OCO3)cc1	-3.66*!	·	·	·	·
COc1ccc(Cl)cc1NC(=S)NCc1ccco1	0.0465	-5.0	-1.4	1.2	103.5
CC[Si](CC)(CC)c1c2c(nc3ccc(OC)cc13)-c1cccc(=O)n1C2	·	·	·	1	·
COc1ccc(CCNC(=O)COc2ccc(S(=O)(=O)N3CCOCC3)cc2)cc1	2.44*	-5.9	1.3	1.2	114.2
c1ccc2[nH]c(CSc3ncnc4c3oc3ccccc34)nc2c1	0.948	-8.9	-1.6	1.6	138.7
CCOc1ccc(C(C)=O)cc1Cn1nc(C(=O)O)c2ccccc2c1=O	0.0131	30.6	17.7	1.2	252.3*
N#Cc1c(N)nc(SCC(=O)OCc2ccccc2)c(C#N)c1-c1ccco1	-0.606	3.7	13.0	1.1	146.5
O=C1CC(O)(C(F)(F)F)Oc2c1ccc1ccccc21 (stereo not drawn)	-3.5*	3.2	4.7	1	95.3
Cc1nnc(SCC(=O)NC2CCCCC2)n(N)c1=O	0.39	·	·	·	·
COC(=O)c1cc2c(=O)n3ccccc3nc2n(Cc2cccnc2)c1=N	0.746	6.1	-8.8	1.2	105.0
N#CC(C(=O)NCCc1ccccc1)c1nc2ccccc2nc1N1CCCCC1 (stereo not drawn)	0.465	-10.4	-4.0	1.2	113.0
COc1ccc(CCNC(=O)CCC2COc3ccccc3O2)cc1OC (stereo not drawn)	1.07	-5.1	-2.1	1.1	107.5
O=C(Nc1ccc(-c2nc3ccc(NC(=O)c4cccs4)cc3[nH]2)cc1)c1cccs1	-0.018	55.5*	91.4*[fluorescence artefact?]	0.9	107.5
Cn1c(NC(=O)c2ccccc2)c(-c2ccccn2)c(=O)c2ccccc21	-0.778	-8.3	1.2	1.1	97.1
CC(NC(=O)COc1cc(=O)n(C)c2ccccc12)c1ccc2c(c1)OCCO2 (stereo not drawn)	1.68*	-34.6	-31.3	1.3	107.7
COC(=O)[C@@]1(Cc2ccc(OC)cc2)[C@H]2c3cc(C(=O)N4CCCC4)n(CCF)c3C[C@H]2CN1C(=O)c1ccccc1	·	·	·	1	·
O=C(Nc1nc(-c2cc3ccccc3oc2=O)cs1)c1ccco1	1.15	39.8	27.2	1.2	279.8*[fluorescence artefact?]
Cc1cccc(N2CCN(C(=O)c3cc4c(=O)n(C)c5ccccc5c4n3C)CC2)c1C	-0.442	27.8	14.5	1	311.8*
Cc1nc2nc(-c3ccccc3)nn2c(C)c1Cl	-0.153	-12.1	-2.4	2.2*	114.2

Screening results deposited in PubChem BioAssay by several laboratories.
